From PubChem
Pf growth 96h: Primary qHTS for delayed death inhibitors of the malarial parasite plastid, 96 hour incubation; AID 504834, 2011; Potency, µM (doses to about 28.7 µM), for the others: at the highest dose activity change, negative = inhibition, usual class: inhibitors; 320,000 compounds, 6.9% hits; P. falciparum luciferase reporter growth, 96 h; active means well fitted inhibition curve with a large enough effect; inconclusive means small, poorly fitted or top-dose-only effect, or another doubt; inactive means no such curve, though single readings can be large or run the other way; further: potency means the concentration at half of the fitted maximal effect; on the % scale 0 is the no-effect control and ±100 the full control effect
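Two parasite generations (96 h, 37 C, 5% CO2) of compound exposure in infected erythrocytes (0.05% parasitemia, 2% hematocrit). Luciferase-reporter P. falciparum; decreased luminescence indicates inhibited growth, aimed at apicoplast-acting delayed death.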
Pf growth 48h: Primary qHTS for delayed death inhibitors of the malarial parasite plastid, 48 hour incubation. Potency, µM (titrated, usually from 28.7 µM), without a hit: at the top dose activity change, negative = inhibition, hits mostly inhibitors. P. falciparum luciferase growth in erythrocytes, 48 h. 310,000 compounds, 5.9% hits; active means well fitted inhibition curve with a large enough effect; inconclusive means small, poorly fitted or top-dose-only effect, or another doubt; inactive means no such curve, though single readings can be large or run the other way; further: potency means the concentration at half of the fitted maximal effect; on the % scale 0 is the no-effect control and ±100 the full control effect
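Parasite viability was followed by luminescence of a genomically integrated firefly luciferase. Cultures held 0.1% parasitemia at 2% hematocrit (final), incubated under 5% CO2 at 37 C.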
Cycloheximide cs: Cycloheximide Counterscreen for Small Molecule Inhibitors of Shiga Toxin; max response, %; cell reporter, cycloheximide protein synthesis inhibition counterscreen; 300,000 compounds, 12% hits; in the data active means max response mostly above about 13%, no sharp cut-off; inactive means mostly below about 14%; further: read at 38.3 µM for the half of the compounds with a filed dose; 0% is about no effect
NS1 function inh: qHTS Assay for Inhibitors of Influenza NS1 Protein Function; Potency, µM (doses to about 46.1 µM), inactives show at the top dose activity, positive = more growth; 270,000 compounds, 0.4% hits; further: potency means the concentration at half of the fitted maximal effect; actives are rising curves; nearly all actives have a fitted effect of over 50% in size
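S. cerevisiae expressing influenza A NS1, grown in glucose, washed, then diluted 1:100 into pH 6.0 -URA galactose medium with 23 nl compound. Growth recovery read as OD600; NS1-free strain serves as control.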
SARS PLP yeast: qHTS of Yeast-based Assay for SARS-CoV PLP | S. cerevisiae expressing SARS-CoV PLpro, growth rescue | Potency, µM (series often up to 32.9 µM), inactives show at the highest dose activity, positive = growth rescue, usual class: activators | 330,000 compounds, 0.19% hits; further: potency means the concentration at half of the fitted maximal effect; 0% is about no effect; nearly all actives have a fitted effect of over 55% in size
Shiga toxin inh: A qHTS for Small Molecule Inhibitors of Shiga Toxin | Vero cells, Shiga toxin protein synthesis inhibition reporter | inhibition, % at 38.7 µM | 290,000 compounds, 9.2% hits | AID 2315, 2010; in the data active means inhibition mostly above about 28%, no sharp cut-off; inactive means mostly below about 43%; further: 0% is about no effect
* hit, by the source's call. The list is not random: actives were taken first. Their share in the collection is about 21%. Unless noted, the call rests on the fitted dose curve.

What do the screens show for `Cc1cc(C(=O)NCc2cccs2)no1`?
Pf growth 96h: inconclusive; Cycloheximide cs: -3.2; NS1 function inh: -4.1%; SARS PLP yeast: 22.3%; Shiga toxin inh: -10.8

What do the screens show for `CC(=O)c1c(C)[nH]c(C(=O)OCC(=O)N2CCN(S(=O)(=O)c3ccc(C)cc3C)CC2)c1C`?
Pf growth 96h: 8.28µM*; Cycloheximide cs: -4.6; NS1 function inh: -1.4%; SARS PLP yeast: 25.4%; Shiga toxin inh: -12.7

Results for O=C(NCc1ccccn1)[C@@H]1C[C@H]1[C@@H](NP(=O)(c1ccccc1)c1ccccc1)c1ccccc1 ?
Pf growth 96h: inconclusive; Pf growth 48h: -6.4%; Cycloheximide cs: -3.9; NS1 function inh: 2.0%; SARS PLP yeast: -6.9%; Shiga toxin inh: 21.6

How did COc1ccccc1-n1c(C)c(C(C)=O)c2cc(O)ccc21 do in these assays?
Pf growth 96h: inconclusive; Pf growth 48h: inconclusive; Cycloheximide cs: -1.3; NS1 function inh: -7.3%; SARS PLP yeast: -0.2%

How did Cc1nc2ccccn2c(=O)c1NC(=O)c1cccc2ccccc12 do in these assays?
Pf growth 96h: 8.7%; Pf growth 48h: 0.3%; SARS PLP yeast: -4.9%

What do the screens show for `O=C(NC1CCCCC1)c1cc(S(=O)(=O)N2CCCCC2)ccc1N1CCOCC1`?
Pf growth 96h: inconclusive; Pf growth 48h: inconclusive; SARS PLP yeast: 2.2%

What do the screens show for `CC(=O)Nc1nonc1NC(=O)CSc1nc2ccccc2o1`?
Pf growth 96h: 13.5%; Pf growth 48h: inconclusive; Cycloheximide cs: 4.8; NS1 function inh: -2.2%; SARS PLP yeast: 4.7%; Shiga toxin inh: -1.9

Results for COc1ccc(-c2cc(=O)oc3cc(O)ccc23)cc1 ?
Pf growth 96h: 15.7%; Pf growth 48h: 31.7%; Cycloheximide cs: -1.2; NS1 function inh: 2.6%; SARS PLP yeast: -1.9%; Shiga toxin inh: 11.2

How did Cc1c(C(=O)OCC(=O)N(C)Cc2ccccc2)oc2ccccc12 do in these assays?
Pf growth 96h: 44.1%; Pf growth 48h: -14.8%; SARS PLP yeast: 2.9%

What do the screens show for `CC(NC(=O)CSc1ncccn1)c1ccccc1` (centres undefined)?
Pf growth 96h: inconclusive; Pf growth 48h: 10.6%; Cycloheximide cs: -4.5; NS1 function inh: -8.8%; SARS PLP yeast: 5.5%; Shiga toxin inh: -14.8

Results for Cc1ccc(CC2S/C(=C(/C#N)C(=O)NCc3ccco3)N(c3ccccc3)C2=O)cc1 (centres undefined) ?
Pf growth 96h: 14.7%; Pf growth 48h: -18.4%; Cycloheximide cs: -6.4; NS1 function inh: 0.9%; SARS PLP yeast: inconclusive; Shiga toxin inh: -11.9

What do the screens show for `CCN(CC)c1ccc(NC(=O)c2cc(OC)cc(OC)c2)c(C)c1`?
Pf growth 96h: 0.6%; Pf growth 48h: inconclusive; Cycloheximide cs: -2.0; NS1 function inh: -0.6%; SARS PLP yeast: -10.0%; Shiga toxin inh: -9.9

Results for O=C(CCN1C(=O)/C(=C/c2cccs2)SC1=S)N1CCCCC1 ?
Pf growth 96h: 22.4%; Pf growth 48h: inconclusive; Cycloheximide cs: 6.4; NS1 function inh: 3.9%; SARS PLP yeast: 0.1%; Shiga toxin inh: -2.2

How did O=c1c2ccccc2nc(/C=C/c2cccnc2)n1CCc1ccccc1 do in these assays?
Pf growth 96h: inconclusive; Pf growth 48h: inconclusive; Cycloheximide cs: -2.0; NS1 function inh: -44.3%; SARS PLP yeast: -3.8%; Shiga toxin inh: -2.3

How did O=C(c1ccc2c(c1)OCCO2)N1CCN(Cc2ccccc2)CC1 do in these assays?
Pf growth 96h: inconclusive; Pf growth 48h: 11.9%; Cycloheximide cs: 15.3*; NS1 function inh: -54.3%; SARS PLP yeast: 6.9%; Shiga toxin inh: 37.8

What do the screens show for `CCOC(=O)C1(Cc2ccc(Cl)cc2)CCN(C(C)Cc2ccc(O)c(OC)c2)CC1` (centres undefined)?
Pf growth 96h: inconclusive; Pf growth 48h: inconclusive; Cycloheximide cs: -3.3; NS1 function inh: 18.7%; SARS PLP yeast: -0.4%; Shiga toxin inh: 1.5

Results for COC(=O)NCCOC(=O)N(O)c1ccc(Br)cc1 ?
Pf growth 96h: inconclusive; Pf growth 48h: 9.28µM*; Cycloheximide cs: 2.5; NS1 function inh: inconclusive; SARS PLP yeast: 3.8%; Shiga toxin inh: -5.7

What do the screens show for `O=C(Nc1cc(C(F)(F)F)ccc1N1CCOCC1)c1cccs1`?
Pf growth 96h: inconclusive; Cycloheximide cs: 3.6; NS1 function inh: 4.4%; SARS PLP yeast: -0.3%; Shiga toxin inh: -3.8

How did CC(C)CC(=O)Nc1cccc(-c2cn3ccsc3n2)c1 do in these assays?
Pf growth 96h: 1.7%; Pf growth 48h: 82.6%; Cycloheximide cs: 31.6*; NS1 function inh: -4.0%; SARS PLP yeast: -0.5%; Shiga toxin inh: 36.4*

What do the screens show for `COc1cc(/C=N/N=C(N)N)ccc1OCc1ccc(Cl)cc1`?
Pf growth 96h: -2.8%; Pf growth 48h: inconclusive; Cycloheximide cs: 39.7*; NS1 function inh: 5.1%; SARS PLP yeast: -0.6%; Shiga toxin inh: 76.5

How did COc1cc(OC)c(C2N(c3cc(C)on3)C(=O)C3CCCN32)cc1OC (centres undefined) do in these assays?
Pf growth 96h: 4.65µM*; Pf growth 48h: 2.9%; Cycloheximide cs: -2.1; NS1 function inh: 2.2%; SARS PLP yeast: -3.8%; Shiga toxin inh: -25.9

Results for Cc1c(CCC(=O)O)c(=O)oc2cc(OCc3ccccc3F)ccc12 ?
Pf growth 96h: 15.5%; Cycloheximide cs: 14.1; NS1 function inh: 7.5%; SARS PLP yeast: 0.5%; Shiga toxin inh: 3.8

How did Clc1cccc2sc(N3CCCCC3)nc12 do in these assays?
Pf growth 48h: 76.6%; Cycloheximide cs: 32.4*; NS1 function inh: -6.7%; SARS PLP yeast: -5.2%; Shiga toxin inh: 81.9*

What do the screens show for `CCCOc1cccc(C(=O)NC(=S)Nc2cccc(NC(=O)c3ccccc3Cl)c2)c1`?
Pf growth 96h: 2.94µM*; Pf growth 48h: 1.6%; Cycloheximide cs: 4.0; NS1 function inh: inconclusive; SARS PLP yeast: -5.3%; Shiga toxin inh: -12.9

Results for C/C(=N\Nc1ccc(F)cc1F)c1cccs1 ?
Pf growth 96h: 12.4%; Pf growth 48h: 19.6%; Cycloheximide cs: 35.2*; NS1 function inh: 9.9%; SARS PLP yeast: -2.1%; Shiga toxin inh: 63.7

How did N#C/C(C(=O)NCc1ccco1)=C1/SC=C(c2ccccc2)N1c1ccccc1 do in these assays?
Pf growth 96h: 5.22µM*; Pf growth 48h: -0.2%; Cycloheximide cs: -3.8; NS1 function inh: 12.2%; SARS PLP yeast: 7.1%; Shiga toxin inh: 10.6

Results for CCCc1ccc(S(=O)(=O)N/N=C\c2ccc3c(c2)OCO3)cc1 ?
Pf growth 96h: inconclusive; Pf growth 48h: 2.9%; Cycloheximide cs: -2.7; NS1 function inh: -70.1%; SARS PLP yeast: -5.0%; Shiga toxin inh: 4.3

What do the screens show for `CCCC(C)NC(=O)c1ccc(F)cc1` (centres undefined)?
Pf growth 96h: 57.5%; Pf growth 48h: 35.5%; Cycloheximide cs: 26.8*; NS1 function inh: -4.7%; SARS PLP yeast: 2.0%; Shiga toxin inh: 50.5*
